These results are taken from PubChem BioAssay.

Test [1] has as its system Human papillomavirus type 1a protein E7 (residues 44-93). Kind of test: small molecules binding HPV E7 44-93 – biochemical, small-molecule microarray, residues 44-93, 635 nm fluorescence, primary screen (AID 1108).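 Further: E7 fragment applied at 1 µg/mL in TBST for 1 h at 4 C; score combines spot fluorescence with its signal to noise ratio.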 The settings on record: fluorescence 635 nm, higher = more signal.
A short description of test [2]: hepatitis C replication reporter changes, two-sided – Huh7 cells, luciferase reporter, HCV replication inhibitor project, primary screen (AID 1109).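 Further: huh7 hepatoma cells harbouring a luciferase neomycin HCV replicon reporter; luciferase luminescence as measure of HCV replicon replication; test concentration not given here.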 The following applies: Huh7 HCV replicon luciferase reporter, 48 h; higher = more signal. Background: In a reporter assay the amount or activity of a reporter protein is the signal.
In test [3] the target is Left-right determination factor 2 (Homo sapiens) (UniProt O00292). Kind of test: small molecules binding LEFTY2 protein – biochemical, small-molecule microarray, 635 nm fluorescence scan, primary screen (AID 1110). The following applies: higher = more signal.
Left-right determination factor 2 (Homo sapiens), sequence (O00292 whole entry, looked up): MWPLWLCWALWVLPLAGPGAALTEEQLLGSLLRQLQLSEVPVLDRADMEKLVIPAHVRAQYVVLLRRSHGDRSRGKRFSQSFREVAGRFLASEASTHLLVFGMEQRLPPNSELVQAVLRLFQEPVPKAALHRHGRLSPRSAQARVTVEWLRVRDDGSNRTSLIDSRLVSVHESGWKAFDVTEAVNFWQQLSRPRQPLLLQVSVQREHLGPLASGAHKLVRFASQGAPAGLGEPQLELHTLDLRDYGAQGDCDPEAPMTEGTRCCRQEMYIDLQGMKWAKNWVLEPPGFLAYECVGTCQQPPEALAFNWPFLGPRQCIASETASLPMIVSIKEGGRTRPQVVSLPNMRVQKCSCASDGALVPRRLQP
Test [4] has as its target Calmodulin-1 (Homo sapiens) (UniProt P0DP23). In words: small molecules binding calmodulin-1 with EGTA – biochemical, small-molecule microarray, Cy5-labelled CALM1, profiling panel (AID 1111).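 Further: labelled calmodulin applied in Tris saline Tween buffer holding calcium plus EGTA and DTT.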 The settings on record: Cy5-CALM1 binding fluorescence, higher = more signal.
Test [5] has the same target. Kind of test: small molecules binding Ca-loaded calmodulin-1 – biochemical, small-molecule microarray, Cy5-labelled CALM1, plus calcium, artefact control for SMM control-protein annotation, profiling panel (AID 1112).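 Further: score merges spot fluorescence with signal to noise from triplicate slides.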 The settings on record: Cy5-CALM1 binding fluorescence, higher = more signal.
Test [6] is described as follows: probe aWnt5a binding to arrayed compounds – biochemical, biotinylated probe, 635/667 nm fluorescence, primary screen (AID 1113).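 Further: score merges 667 nm fluorescence intensity with signal-to-noise per printed feature.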 The settings on record: small-molecule microarray, higher = more signal.
Test [7] in a line: probe aShh binding to arrayed compounds – biochemical, biotinylated probe, 635/667 nm fluorescence, primary screen (AID 1114).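 Further: probe is biotin-labelled aShh protein from a stem cell growth factor screen; measures binding of labelled protein to compounds printed on the slide; score merges feature fluorescence at 667 nm with signal-to-noise.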 The settings on record: small-molecule microarray, higher = more signal.
Test [8] in a line: probe aNog binding to arrayed compounds – biochemical, biotinylated probe, 635/667 nm fluorescence, primary screen (AID 1115).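 Further: probe is biotinylated aNog protein used at 0.15 µg/mL for 1 h at 4 C; z-score combines 667 nm fluorescence of each spot with its signal to noise.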 The settings on record: small-molecule microarray, higher = more signal.
The target of test [9] is Torsin-1A-interacting protein 1 (Homo sapiens) (UniProt Q5JTV8). Kind of test: compound microarray binding of lysate hLAP1 – cell lysate, small-molecule microarray, COS7 lysate, 635/667 nm fluorescence, primary screen (AID 1116). The settings on record: 635 nm fluorescence, higher = more signal.
Torsin-1A-interacting protein 1 (Homo sapiens), sequence (Q5JTV8 whole entry, looked up): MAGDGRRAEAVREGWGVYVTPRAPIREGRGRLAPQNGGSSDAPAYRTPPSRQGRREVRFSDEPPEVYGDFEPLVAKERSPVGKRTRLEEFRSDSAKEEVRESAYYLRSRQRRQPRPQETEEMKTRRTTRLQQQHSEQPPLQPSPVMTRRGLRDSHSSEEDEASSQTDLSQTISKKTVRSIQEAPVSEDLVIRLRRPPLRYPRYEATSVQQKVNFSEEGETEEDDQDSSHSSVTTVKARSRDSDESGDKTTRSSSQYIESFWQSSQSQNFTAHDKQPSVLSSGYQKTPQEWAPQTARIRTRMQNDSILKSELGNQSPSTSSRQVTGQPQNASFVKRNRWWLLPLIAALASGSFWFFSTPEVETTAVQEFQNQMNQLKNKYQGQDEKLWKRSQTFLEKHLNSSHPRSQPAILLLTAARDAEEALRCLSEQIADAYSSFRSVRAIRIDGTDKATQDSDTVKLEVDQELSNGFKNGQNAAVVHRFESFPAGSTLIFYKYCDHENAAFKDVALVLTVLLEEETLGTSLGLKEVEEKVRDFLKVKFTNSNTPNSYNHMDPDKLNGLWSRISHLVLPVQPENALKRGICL
Test [10] addresses Alpha-bungarotoxin (Bungarus multicinctus) (UniProt P60615). In words: compounds binding labelled alpha-BTX control protein – biochemical, small-molecule microarray, Alexa647 label, 635/667 nm fluorescence, artefact control for SMM control protein annotation, profiling panel (AID 1117). The following applies: alpha-BTX-A647 binding fluorescence, higher = more signal.

Alpha-bungarotoxin (Bungarus multicinctus), sequence (P60615 whole entry, looked up): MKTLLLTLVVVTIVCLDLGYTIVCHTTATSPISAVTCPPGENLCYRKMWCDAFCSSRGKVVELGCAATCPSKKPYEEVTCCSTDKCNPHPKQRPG

As for `CCC(=O)[C@@]1(O)C(=O)N2C(=C3C(=O)OCC[C@@H]31)N(Cc1ccccc1)C(C)=C(C(=O)OC)[C@H]2c1ccccc1`, the composite z-score in test [1] is 0.403; in test [3], 0.366; in test [4], -0.368; in test [5], -0.478; in [6] it was 0.0108; in test [7], -0.221. Also, the composite z-score in test [8] is -0.369; in test [9] it was 0.478; in [10], -0.0321. Also, the z-score in test [2] came out at 0.0779.

On to `CCCNC(=O)OC[C@H]1O[C@H](CCON=C(C)CCN2CCCc3nc(C)c(C)cc32)C=C[C@@H]1Oc1ccc(OC)cc1`, for which the composite z-score in test [1] was 0.652; in test [3] it was 0.425; in [4] it was 0.65; in [5] it was 0.241; in [6], -0.119; in test [7] it was 0.0952. Moreover, the composite z-score came out at 0.358 in [8], 0.186 in test [9] and 0.782 in test [10]. The z-score in test [2] is -2.36.

On to `O=C1CCCC=C1C(O)CCOC(c1ccccc1)(c1ccccc1)c1ccccc1` (stereo not given), for which the composite z-score in test [1] is -1; in test [3] it was 0.13; in test [4] it was -0.428; in test [5], -0.131; in test [6] it was -0.0161; in test [7], -0.366. The composite z-score in test [8] is 0.0195; in [9], -0.462; in [10], -0.28. This compound also returned a z-score in test [2] of -3.22.

As to `CCOC(=O)C1=NO[C@]2(C=C(Br)C3(OCCCO3)[C@H]3O[C@H]32)C1`, the composite z-score in test [1] was -1.53; in test [3], 0.306; in test [4], -1.04; in test [5], -0.175; in [6] it was -0.161; in test [7], -0.0879. Further, the composite z-score was determined as 0.341 in test [8], 0.194 in [9] and 0.477 in [10]. The compound further returned a z-score in test [2] of 0.426.

With `CCOC(=O)[C@H](Cc1ccccc1)NC(=O)CCC1CC(OC(=O)NCCc2ccc(F)cc2)CC2(CCCC(COC(=O)NCC3CCCCC3)O2)O1` (stereo not given in full), the composite z-score in test [1] is 1.38; in test [3] it was 1.03; in test [4], 0.325; in test [5], -0.207; in test [6] it was -0.232; in [7] it was -0.2. The composite z-score is -0.273 in test [8], 0.237 in [9] and 0.289 in [10]. In addition, the z-score in test [2] was -0.019.

As for `CC(CCN1CCCCc2nc(C)c(C)cc21)=NOC[C@@H](C)[C@H](OCc1ccccc1)C(C)C`, the composite z-score in test [1] is -0.824; in test [3], -1.47; in test [4], -1.74; in test [5], -1.8; in test [6], -0.335; in [7], -0.428. Besides, the composite z-score was -0.803 in [8], -1.07 in test [9] and -2.21 in test [10]. This compound also registered a z-score in [2] of -0.876.

As to `CCOC(=O)CCN1C(=O)[C@H]2[C@H]3[C@H](O)[C@H](O)CC(=NOCc4ccccc4)[C@H]3CC[C@H]2C1=O`, the composite z-score was -0.207 in test [1]; 0.389 in [3]; -0.205 in test [4]; -0.329 in test [5]; -0.174 in [6]; -0.0977 in test [7]. The composite z-score in [8] is -0.0312; in [9] it was 0.0908; in test [10] it was 0.857. The same compound came in with a z-score in test [2] of 0.676.

`C[C@H]1CC[C@H]2C(=O)OC(CO)CN2[C@@H]1c1ccc(Br)cc1` (stereo not given in full): the composite z-score was -0.558 in test [1]; 0.137 in [3]; -0.201 in [4]; -0.607 in test [5]; -0.0778 in test [6]; 0.0284 in [7]. Further, the composite z-score in [8] was -0.178; in test [9], -0.303; in [10], 0.867. Further, in test [2], the z-score is -0.125.

For `Cc1ccc(S(=O)(=O)n2c3ccccc3c3nnc(C(=O)c4ccccc4)nc32)cc1`, the composite z-score was -0.463 in test [1]; 0.563 in test [3]; -0.357 in [4]; -0.367 in test [5]; 0.0491 in test [6]; -0.332 in test [7]. The composite z-score is -0.0926 in test [8], 0.302 in test [9] and -0.306 in [10]. In test [2], this compound yielded a z-score of 3.59.

Turning to `CCc1cc2c(nc1CC)CCN(CCC(C)=NOC[C@H]1O[C@H](c3ccccc3)C=C[C@@H]1Oc1ccc(OC)cc1)C2`, the composite z-score in test [1] is 0.371; in test [3], -0.0061; in test [4] it was -0.112; in [5], 0.366; in [6], -0.0944; in test [7], 0.0639. Besides, the composite z-score is -0.0065 in test [8], 0.76 in test [9] and 0.292 in [10]. Further, the z-score in test [2] is -3.16.

Consider `CCOC(=O)[C@H](CC(C)C)NC(=O)CCC1CC(OC(=O)NCCc2ccc(F)cc2)CC2(CCCC(COC(=O)NCCc3ccccc3OC)O2)O1` (stereo not given in full), for which the composite z-score in test [1] is 1.29; in test [3], 0.61; in test [4], 1.57; in [5] it was 0.535; in [6], -0.119; in test [7] it was 0.157. For the same compound, the composite z-score in test [8] is -0.0787; in test [9] it was 0.793; in test [10] it was 0.493. Besides, the z-score in [2] is -1.38.

As for `CO[C@H]1COC(=O)CC=C[C@H](C)[C@@H](OC)COC(=O)[C@@H](C)COC(=O)CC=C[C@@H]1C`, the composite z-score was -0.544 in test [1]; 1.16 in [3]; -2.12 in test [4]; -2.84 in test [5]; -0.1 in test [6]; -0.0769 in test [7]. Moreover, the composite z-score is -0.339 in test [8], 0.34 in [9] and -1.47 in test [10]. The z-score in test [2] was -1.09.
